An excerpt weighted towards active compounds, which were near 3.7% of everything screened.
Rv3671c protease: Rv3671c serine protease inhibitors, primary screen, biochemical, fluorescence polarization, M. tuberculosis H37Rv | P9WHR9 | inhibition, % at 5.96 µM | actives 0.048% (n = 320,000) | AID 2606, 2010; in the data active means inhibition above about 38%;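 further: extracellular domain of Rv3671c used as enzyme; 0% = enzyme with DMSO and 100% = no enzyme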
FBA Mtb inh: Mtb FBA enzyme inhibitors, primary screen, biochemical, fluorescence, strain H37Rv. Fructose-bisphosphate aldolase (Mycobacterium tuberculosis (strain ATCC 25618 / H37Rv)), …. purified M. tuberculosis FBA, fluorescence read-out. inhibition, % at 1 µM. actives 2.3% (n = 360,000). AID 588726, 2011;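 further: 0% = vehicle and 100% = reference inhibitor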
Mtb betalactam: beta-lactam sensitization of Mtb H37Rv, H37Rv; M. tuberculosis H37Rv growth with meropenem, percent inhibition; inhibition, % at 25 µM; actives 0.27% (n = 330,000); call rule not given here;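 further: growth measured after seven days incubation then overnight dye step; 0% = bacteria only wells and 100% = bacteria with antibiotic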
UGM FP inh: M. tuberculosis UGM enzyme inhibitors, primary screen, biochemical, fluorescence polarization, single point | UDP-galactopyranose mutase (Mycobacterium tuberculosis (strain ATCC 25618 / H37Rv)), … | purified UGM, fluorescence polarization probe displacement | inhibition, % at 10 µM | actives 0.06% (n = 320,000); in the data active means inhibition above about 10%, passing the limit was not always enough
Target sequence (P9WIQ1 whole entry, looked up): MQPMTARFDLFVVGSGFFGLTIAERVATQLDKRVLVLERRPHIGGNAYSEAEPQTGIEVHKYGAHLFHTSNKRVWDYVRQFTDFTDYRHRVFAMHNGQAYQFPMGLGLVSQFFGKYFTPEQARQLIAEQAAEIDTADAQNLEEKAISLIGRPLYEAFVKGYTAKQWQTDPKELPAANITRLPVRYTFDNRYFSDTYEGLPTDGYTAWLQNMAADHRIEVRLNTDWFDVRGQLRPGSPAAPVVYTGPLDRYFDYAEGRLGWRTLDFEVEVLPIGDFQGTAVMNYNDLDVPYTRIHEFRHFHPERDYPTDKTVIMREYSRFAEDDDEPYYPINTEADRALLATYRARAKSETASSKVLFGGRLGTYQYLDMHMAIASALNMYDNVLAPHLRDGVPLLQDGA
FadD28 binding: inhibitors of FadD28 bisubstrate probe binding, primary screen, biochemical, fluorescence polarization, single point; Mycobacterium tuberculosis FadD28 fatty-acid-AMP ligase; inhibition, % at 12.5 µM; actives 0.22% (n = 360,000); AID 588549, 2011; in the data active means inhibition above about 8.5%, passing the limit was not always enough
GDH-TPI counter-1: GDH-TPI coupling enzyme inhibitors, primary screen, artefact control for M. tuberculosis FBA inhibitor project, biochemical, absorbance, full deck. GDH-TPI coupled enzyme counterscreen, NADH absorbance. inhibition, % at 4.8 µM. actives 1.2% (n = 360,000). AID 588335, 2011; in the data active means inhibition above about 30%;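 further: 0% = DMSO wells and 100% = wells lacking the enzyme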
Mtb FBA confirm: M. tuberculosis aldolase blockers, biochemical, fluorescence, strain H37Rv, confirmation; shares compounds with FBA Mtb inh; AID 651616, 2012; actives 78% (n = 5,600); inhibition, % at 1 µM; purified M. tuberculosis FBA, fluorescence read-out;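 further: 0% = vehicle wells and 100% = reference inhibitor wells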
GDH-TPI counter-2: GDH-TPI coupling enzyme inhibitors, artefact control for M. tuberculosis FBA inhibitor project, biochemical, fluorescence, high throughput; actives 81% (n = 5,600); GDH-TPI coupled enzyme counterscreen; shares compounds with FBA Mtb inh; inhibition, % at 1 µM; in the data active means inhibition above about 10%
GDH-TPI DR: GDH-TPI coupling enzyme inhibitors, dose response, artefact control for M. tuberculosis FBA inhibitor project, biochemical, fluorescence, IC50; AID 652145, 2013; shares compounds with FBA Mtb inh; actives 79% (n = 170); GDH-TPI coupled enzyme assay, artifact counterscreen; IC50, µM; call rule not given here
The depositor's hits bear a star; nt = no result shown; + = active, no number. Unless noted, no stated cut-off is given here; in the data, active means inhibition above about 27%; inactive means the rest.

SMILES | Rv3671c protease | FBA Mtb inh | Mtb betalactam | UGM FP inh | FadD28 binding | GDH-TPI counter-1 | Mtb FBA confirm | GDH-TPI counter-2 | others
CCCC(=O)Nc1ccc(-c2nc3ncccc3o2)cc1 | nt | 86.8* | 1.7 | -3.4 | -1.5 | 30.1 | 21.2 | 16.8*
O=C(NC1CCC(O)CC1)c1cc(-c2ccco2)nc2ccccc12 (stereo unspecified) | 3.1 | 62.5* | -8.1 | -1.5 | 0.0 | 3.2 | 53.3* | 37.8*
COc1cc2c(OC)cccc2cc1C(=O)O | 4.1 | 65.0* | 7.1 | 1.4 | -0.4 | 10.8 | + | +
CN(C)C(=O)c1cccn(Cc2ccc(C(F)(F)F)cc2)c1=O | 8.2 | 0.9 | -2.2 | 1.5 | -0.9 | 6.0 | nt | nt
CCOC(=O)/C(C#N)=C/c1c(N2CCN(Cc3ccc4c(c3)OCO4)CC2)nc2c(C)cccn2c1=O | -3.8 | -2.1 | -9.6 | -0.8 | -0.9 | 6.9 | nt | nt
CNC1(c2ccccc2Cl)CCCCC1=O (stereo unspecified) | nt | 27.0* | nt | nt | 0.3 | -4.5 | 57.8* | 35.5*
c1ccc(N2N=C(c3cccs3)CC2c2ccco2)cc1 (stereo unspecified) | 6.2 | 78.4* | -4.9 | 0.2 | 0.5 | 20.4 | 13.7 | 10.2*
COc1ccc(C)cc1NC(=O)NNC(=O)C(C)Oc1ccc(F)cc1Cl (stereo unspecified) | -6.7 | 1.1 | -9.2 | -0.5 | -0.4 | 5.2 | nt | nt
O=C(COC(=O)c1ccccc1NCCO)Nc1ccc(S(=O)(=O)NC2=NCCCCC2)cc1 | nt | 83.8* | nt | nt | -0.6 | 17.8 | 84.2* | 61.1*
COc1ccc(-c2nc(CCNC(=O)c3ccco3)cs2)cc1OC | -1.6 | 26.1 | -7.3 | 0.8 | -3.2 | -10.1 | nt | nt
COc1ccc(-c2cn3cccnc3n2)cc1NC(=O)c1ccc(Br)o1 | -5.9 | 30.3* | nt | 0.1 | -6.2 | 13.1 | 9.3 | 5.4
COCCCn1c(=N)c(C(=O)NCc2ccc3c(c2)OCO3)cc2c(=O)n3ccccc3nc21 | 0.3 | 6.6 | -4.3 | 0.6 | -1.8 | 0.6 | nt | nt
Nc1nc2ncc(CNc3ccc(C(=O)N[C@@H](CCC(=O)O)C(=O)O)cc3)nc2c(=O)[nH]1 | -0.4 | 44.3* | 0.2 | 2.6 | -1.2 | 16.7 | 113.1* | 90.1*
COc1ccc(/C(O)=C2/C(=O)C(=O)N(CCCN3CCOCC3)C2c2ccc(Cl)cc2)cc1 (stereo unspecified) | nt | 0.2 | nt | nt | -4.0 | 7.1 | nt | nt
COc1ccc2c(c1)C(C)(CCN)C(=O)N2C (stereo unspecified) | -3.5 | -0.1 | -4.5 | -1.5 | -3.2 | -6.2 | nt | nt
COc1ccc(/C=N/OCC(=O)OCC(=O)N(C)c2ccccc2)cc1 | -1.4 | -0.5 | 93.3 | -0.5 | 0.8 | 2.4 | nt | nt
CCN(C(=O)COC(=O)c1oc2ccc(OC)cc2c1C)C1CCS(=O)(=O)C1 (stereo unspecified) | nt | 60.4* | nt | nt | -2.8 | 4.1 | 111.8* | 120.6*
CCCC(=O)Nc1c(-c2ccc(OC)cc2)c(=O)c2ccccc2n1C | 1.3 | 28.4* | -3.2 | 3.1 | -0.8 | 22.9 | -0.4 | -2.9
COc1ccc(C(=O)N2CCOC2CNC(=O)C(=O)NCc2ccccc2)cc1 (stereo unspecified) | nt | -2.2 | nt | nt | -1.5 | 1.8 | nt | nt
NC(=O)COc1c(-c2ccc(Br)o2)oc2ccccc2c1=O | 3.7 | 104.5* | -3.2 | -2.1 | 0.2 | 35.0* | 154.1* | 113.5*
Cc1ccc(-c2cc(C(=O)N3CCCC(C(F)(F)F)C3)c3ccccc3n2)o1 (stereo unspecified) | -9.2 | 87.4* | -4.7 | 2.9 | -3.3 | 5.9 | 161.0* | 89.7*
CCc1cc(C(=O)COc2ccc(F)cc2)c(O)cc1O | -22.2 | 0.2 | 2.1 | -2.0 | -0.5 | 14.2 | nt | nt
CCC(C)NC(=O)CSc1nc2c(sc(=S)n2Cc2ccco2)c(=O)n1-c1ccccc1 (stereo unspecified) | -2.6 | 0.1 | 7.0 | 1.1 | -3.1 | 20.1 | nt | nt
Cc1ccc(C2CC(c3cccs3)n3nc(N)nc3N2)cc1 (stereo unspecified) | 4.3 | 60.5* | -12.3 | 2.0 | -4.4 | 18.4 | 7.8 | 4.2

Screening results (PubChem BioAssay)
